Assay outcomes as filed in PubChem.
Pf growth 48h: Primary qHTS for delayed death inhibitors of the malarial parasite plastid, 48 hour incubation | P. falciparum luciferase growth in erythrocytes, 48 h | Potency, µM (doses to about 28.7 µM), without a hit: at the highest dose activity change, negative = inhibition, usual class: inhibitors | 5.9% of 310,000 active | AID 504832, 2011; also: % is scaled to controls: 0 for no effect and ±100 for the full control effect
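Luciferase-expressing parasites in RBCs, 2% Hct / 0.1% parasitemia final; RPMI 1640 + 0.5% Albumax; 37 C, 5% CO2, one generation; luminescence read-out, lower signal = inhibition.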
SARS PLpro yeast: qHTS of Yeast-based Assay for SARS-CoV PLP; S. cerevisiae expressing SARS-CoV PLpro, growth rescue; Potency, µM (doses to about 32.9 µM), for the others: top-dose activity, positive = growth rescue, actives largely listed as activators; 0.19% of 330,000 active; AID 485353, 2010; calls by dose curve; also: 0% is about no effect; nearly all actives have a fitted effect of over 55% in size
RE007 growth inh: qHTS Assay for Inhibitors of the HIV-1 protein Vpr; S. pombe RE007 Vpr strain, BacTiter-Glo ATP luminescence, 24 h; Potency, µM (top dose mostly 92.2 µM), without a hit: top-dose activity change, negative = less growth, most hits filed as inhibitors; 0.21% of 360,000 active; active = well fitted falling curve with a large enough effect; inconclusive = small, poorly fitted or top-dose-only effect; inactive = no such curve, though single readings can be large or run the other way; also: % is scaled to controls: 0 for no effect and ±100 for the full control effect; nearly all actives have a fitted effect of over 50% in size
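Fission yeast RE007 carrying one integrated HIV-1 vpr copy, seeded at OD 0.01 in PMG+AL medium with 23 nL pinned compound. Grown 24 h at 30 degrees; viability read by BacTiter-Glo luminescence after 5 min.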
Pf growth 96h: Primary qHTS for delayed death inhibitors of the malarial parasite plastid, 96 hour incubation; AID 504834, 2011; 6.9% of 320,000 active; Potency, µM (highest dose often 28.7 µM), without a hit: top-dose activity change, negative = inhibition, actives largely listed as inhibitors; P. falciparum luciferase reporter growth, 96 h; also: % is scaled to controls: 0 for no effect and ±100 for the full control effect
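Readout is luminescence from an integrated firefly luciferase in P. falciparum. Red cells, 2% hematocrit and 0.05% parasitemia final, were cultured with compound through two parasite generations (96 hours) at 37 C, 5% CO2.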
NS1 inh: qHTS Assay for Inhibitors of Influenza NS1 Protein Function | AID 2326, 2010 | Potency, µM (doses to about 46.1 µM), for the others: at the highest dose activity, positive = more growth | 0.4% of 270,000 active; calls by dose curve; also: actives are rising curves; nearly all actives have a fitted effect of over 50% in size
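A cell-based growth assay was used: compounds that relieve NS1-induced slow growth of budding yeast raise OD600. Assay medium was yeast nitrogen base with ammonium sulphate and -URA supplement, pH 6.0, with 2% galactose.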
The depositor's hits bear a star; ? = inconclusive; . = not tested or not shown; [ ] = dose if it differs, or a comment. Hits are enriched below; roughly 9.5% of the tested compounds scored in any of these assays. Unless noted, calls follow the shape of the dose curve; as a rule, active = well fitted inhibition curve with a large enough effect; inconclusive = small, poorly fitted or top-dose-only effect, or another doubt; inactive = no such curve, though single readings can be large or run the other way. Potency is read from the fitted curve at half-maximal effect.

SMILES | Pf growth 48h | SARS PLpro yeast | RE007 growth inh | Pf growth 96h | NS1 inh
O=C(Nc1ccc(S(=O)(=O)N2C[C@@H]3C[C@@H](C2)c2cccc(=O)n2C3)cc1)c1ccc(F)cc1 | 3% | 5% | -4% | ? | .
CC(=O)N/C(=N\c1nc(C)cc(C)n1)Nc1ccc2ccccc2c1 | 52% | 1% | -4% | 21% | 13%
COC(=O)c1ccc(COc2ccccc2/C=C(\C#N)C(=O)Nc2c(C)cccc2C)cc1 | ? | -11% | -3% | 13µM* | -17%
COc1cc(-c2nnc(SCC(=O)/C(C#N)=C(\C)N)o2)cc(OC)c1OC | ? | -2% | -3% | 9.3µM* | -3%
c1ccc(N2CCN(Cc3nnnn3C3CCCCC3)CC2)cc1 | -5% | -2% | 4% | 235% | -7%
C=CCCC(=O)Nc1nc(C)c(-c2csc(Nc3cc(OC)ccc3OC)n2)s1 | ? | -6% | 2% | 13µM* | 17%
COc1ccc2[nH]c3c(c2c1)CCNC3(C)CCc1ccc(Cl)nc1 (stereo not drawn) | . | -1% | -22% | ? | 2%
CC(=O)Nc1ccc(NC(=O)[C@@H](NC(=O)N2C[C@H]3C[C@@H](C2)c2cccc(=O)n2C3)C(C)C)cc1 | 45% | 3% | -2% | 66% | -7%
CC(=O)c1sc(N/N=C\c2ccc(N(C)C)cc2)nc1C | 113% | 6% | 6% | ? | -2%
CCCC(c1nnnn1CCc1ccccc1)N1CCC(C(N)=O)CC1 (stereo not drawn) | -17% | 0% | -7% | 4.1µM* | 2%
O=C(O)c1cc(-c2ccc(-c3ccccc3)cc2)nc2cc3ccccc3cc12 | . | . | . | . | -8%
Cc1ccc(OC(=O)CCC(=O)Nc2ccc(C(N)=O)cc2)cc1 | . | . | -16% | . | .
CCN1CCc2c(C#N)c(NCc3ccccc3)nc(N(CC)CC)c2C1 | 2.6µM* | -3% | 11% | 0.93µM* | -10%
Cc1ccc(O)c(-c2cc(-c3ccccc3C)[nH]n2)c1 | ? | -34% | ? | 12% | -147%
Cc1[nH]nc2nc(SCC(=O)NC3CCCCC3)n(-c3ccc(Br)cc3)c(=N)c12 | -13% | -2% | 7% | 13µM* | 7%
Cc1cc(C)cc(N(CCC#N)C(=O)COC(=O)c2ccccc2SCC(=O)N2CCCC2)c1 | ? | 1% | 7% | 12µM* | -9%
C/C(=N\NC(=O)c1cccc(N/N=C(\C)c2ccccc2)c1)c1ccccc1 | ? | 22% | -11% | -1% | 20%
Cn1cccc1Cc1nnc(SCC(=O)Nc2ccc3c(c2)OCO3)n1CCc1ccccc1 | ? | -8% | -4% | ? | ?
c1ccc(CCNc2nc(-c3ccccn3)nc3ccccc23)cc1 | 1µM* | -1% | 1% | 1.7µM* | -58%
O=C(c1ccccc1)N1N=C(c2ccccc2)CC1c1ccccc1[N+](=O)[O-] (stereo not drawn) | ? | 1% | -13% | 1.7µM* | 19%
COc1ccccc1OCC(=O)NCCSCc1cccc(Cl)c1 | 11% | -29% | 14% | 12µM* | -16%
Brc1ccc(-c2cnnc(N3CCCC3)n2)cc1 | 3.3µM* | -16% | -7% | ? | -112%
CCc1nnc(NS(=O)(=O)c2ccc(NC(=O)c3ccc(C#N)cc3)cc2)s1 | ? | 11% | 1% | 10µM* | ?
CC(NC(=O)c1ccc2c(c1)OCO2)C(c1cccs1)N1CCN(c2ccccc2)CC1 (stereo not drawn) | 141% | 1% | ? | 12µM* | -11%
Cc1[nH]c2ccccc2c1CCN(Cc1cccnc1)C(=S)NC(C)(C)C | 11%[0.00184 µM] | 1% | -18% | 13µM* | 3%
